Screens (PubChem BioAssay)
MK inhibit – S. pneumoniae mevalonate kinase inhibition | AID 555 | 0.48% of 65,000 active | inhibition, % at 10 µM | purified MK, PK/LDH-coupled NADH absorbance 340 nm;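 active means ranked among the strongest by inhibition in the single 10 µM screen, a fixed top-ranked set picked for dose follow-up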
Spn DPM-DC inh – blocks S. pneumoniae diphosphomevalonate decarboxylase. calls only at 10 µM. AID 556. 0.49% of 65,000 active. purified DPM-DC, PK/LDH coupled NADH fluorescence;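 active means the 320 compounds with the highest percent inhibition in the single-dose primary screen, excluding strongly autofluorescent ones, cut at about 32% in these data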;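 further: kinetic rate of NADH fluorescence loss reporting ADP formed by the decarboxylase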
NADH coupling – inhibition of NAD/NADH coupling enzymes, library profiling | 0.02% of 65,000 active | coupled PK/LDH NADH assays, four targets | IC50, µM (doses to about 10 µM), inactives show at the top dose inhibition;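 active means single-dose screening hits from any of four coupled enzyme assays that gave an IC50 when retested across doses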;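 further: the DPM-DC format reads NADH fluorescence rather than 340 nm absorbance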
Spn PMK inh – inhibitors of Streptococcus pneumoniae phosphomevalonate kinase; purified PMK, PK/LDH-coupled NADH absorbance 340 nm; inhibition, % at 10 µM; 0.49% of 65,000 active; AID 539;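 active means top-ranked compounds by inhibition in the single 10 µM screen, taking a fixed number of the strongest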;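 further: 0% = full reaction with DMSO carrier and 100% = background rate without enzyme reaction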
Autofluor 339 – intrinsic fluorescence of library compounds, ex339/em460 – biochemical, MLSMR library, data from DPM-DC assay, artefact control, profiling panel; compound autofluorescence, ex339/em460 nm, NADH buffer; hits give high values; 1 = no-compound wells, NADH background; fluorescence fold increase at 10 µM; 5.5% of 65,000 active; AID 709;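 active means at 10 µM, mean starting fluorescence two-fold or more over control wells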;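 further: signal is the first read of a kinetic run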
Active calls of the source: *; i = inactive; . = no result given; + = active, no number. A selection: hits, their analogues and other compounds. The true share with any hit is near 6.6%.

SMILES | MK inhibit | Spn DPM-DC inh | NADH coupling | Spn PMK inh | Autofluor 339
Cc1ccc(-c2nnc(-c3ccc(NC(=O)c4ccco4)cc3)o2)cc1 | 0.0 | i | 13.0% | 11.0 | 3.05*
CCOC(=O)Cc1c(C)c2c(O)cc(O)cc2oc1=O | 5.0 | . | 4.0% | 0.0 | 2.43*
CCCNC(=O)c1c(N)n(-c2ccc3c(c2)OCO3)c2nc3ccccc3nc12 | 7.0 | i | 9.0% | 15.0 | 1.45
COc1cccc(-c2cn3nc4c(nc3n2)CCCC4)c1 | 6.0 | i | 11.0% | 11.0 | 2.63*
O=C1CN(C(=O)c2ccc(Br)o2)C(c2ccc(F)cc2)c2cc(F)ccc2N1 (stereo unspecified) | 13.0 | i | 11.0% | 17.0 | 1.09
Cc1ccc2cc(C(c3nnnn3C(C)(C)C)N3CCCC3)c(=O)[nH]c2c1C (stereo unspecified) | 8.0 | i | 7.0% | 7.0 | 1.39
CC1Cn2c(nnc2-c2ccccc2O)S1 (stereo unspecified) | 0.0 | i | 0.0% | 0.0 | 1.1
CCOc1ccc2nc(NCCNC(=O)Nc3ccccc3)c(C#N)cc2c1 | 8.0 | i | 10.0% | 14.0 | 1.7
COCCNC(=O)CSc1nc(-c2ccc(OC)c(OC)c2)cc(C(F)(F)F)n1 | 10.0 | i | 7.0% | 14.0 | 2.15*
O=c1[nH]c2cc3c(cc2cc1CN(Cc1nnnn1CC1CCCO1)C1CCCC1)OCO3 (stereo unspecified) | 3.0 | i | 12.0% | 11.0 | 2.48*
CCCc1cc(-c2ccc(O)c(OCC)c2)c(C#N)c(N)n1 | 9.0 | i | 4.0% | 0.0 | 1.66
CCCCN(Cc1cc2cc(OC)ccc2[nH]c1=O)C(=O)COc1ccccc1 | 8.0 | i | 4.0% | 7.0 | 1.88
CC(C)C(=O)Nc1ccc2c(c1)C(=O)N(CCC(=O)O)C2=O | 0.0 | . | 2.0% | 4.0 | 2.3*
CN1CCN(CCCNC(=O)c2cc3c(=O)n(C)c4ccccc4c3s2)CC1 | 12.0 | . | 6.0% | 0.0 | 2.11*
CC(=O)OCc1c(F)c(F)c(-n2nc(C)cc2C)c(F)c1F | 6.0 | i | 5.0% | 10.0 | 1.1
Oc1c(C(c2ccco2)N2CCN(C(c3ccccc3)c3ccccc3)CC2)sc2ncnn12 (stereo unspecified) | 12.0 | i | 4.0% | 0.0 | 1.05
COc1ccc(OC)c(S(=O)(=O)Nc2ccc(O)c(Sc3ncn[nH]3)c2)c1 | 11.0 | i | 5.0% | 3.0 | 1.11
CCC(C)c1ccc2oc(-c3ccc(NC(=O)c4ncn[nH]4)cc3)nc2c1 (stereo unspecified) | 11.0 | . | 6.0% | 0.0 | 3.61*
Cc1ccc(-c2cc(-c3ccc(C)o3)nc(N)c2C#N)cc1 | 12.0 | . | 6.0% | 0.0 | 3.8*
CCOc1ccc2[nH]c(C)c(CN3CCOCC3)c(=O)c2c1 | 7.0 | i | 13.0% | 16.0 | 1.61
Cc1ccc2nc(NC(=O)c3cccs3)sc2c1 | 0.0 | i | 3.0% | 0.0 | 1.46
CCOC(=O)C(NC(=O)c1ccccc1OCC)(Nc1ncccn1)C(F)(F)F (stereo unspecified) | 8.0 | i | 7.0% | 10.0 | 1.07
CN(C)Cc1nc2ccccc2c(=O)n1Cc1nc(-c2cc3ccccc3o2)cs1 | 4.0 | + | 19.0% | 19.0 | 0.84
COc1cccc(OC)c1OCC(C)CNCC1CCCO1 (stereo unspecified) | 52.0* | i | 17.0% | 0.0 | 1.07
Cc1cc2n(n1)C(c1ccc(O)cc1)Nc1ccccc1-2 (stereo unspecified) | 0.0 | i | 9.0% | 8.0 | 2.92*
SMILES | MK inhibit | Spn DPM-DC inh | NADH coupling | Spn PMK inh | Autofluor 339
COc1ccc(NC(=O)c2cc(Cl)ccc2NC(=O)c2ccco2)c(OC)c1 | 30.0 | . | 15.0% | 0.0 | 1.94
Cc1cc(=O)[nH]c2c(C)c(Cl)ccc12 | 6.0 | i | 7.0% | 9.0 | 1.15
Cc1noc(C)c1COc1ccc(C(=O)NCc2ccccn2)cc1 | 0.0 | i | 5.0% | 16.0 | 1.05
COc1ccc(-c2nc(N)n(C(C)=O)n2)cc1 | 2.0 | i | 4.0% | 9.0 | 1.12
COc1nc(-c2ccccc2)ccc1-c1noc(-c2ccc(F)cc2)n1 | 9.0 | . | 13.0% | 17.0 | 3.84*
c1ccc2c3c(cc(N4CCOCC4)c2c1)OC1(N2CCOCC2)CCCCC1O3 (stereo unspecified) | 12.0 | . | 10.0% | 7.0 | 3.88*
CCOC(=O)c1snc2c(=O)[nH]cnc12 | 4.0 | . | 7.0% | 10.0 | 3.73*
O=C(Nc1sc2c(c1C(=O)NC1CCCCC1)CCC2)c1ccco1 | 12.0 | . | 11.0% | 9.0 | 3.57*
CC1(CCc2ccc3c(c2)OCO3)NC(=O)c2ccccc2N1 (stereo unspecified) | 5.0 | . | 5.0% | 4.0 | 3.76*
O=C1c2ccccc2NC(c2ccccc2)N1c1ccc(O)cc1 (stereo unspecified) | 13.0 | i | 9.0% | 13.0 | 1.59
CN(C(=O)c1ccncc1)c1nnc(-c2cccnc2)s1 | 0.0 | i | 4.0% | 12.0 | 1.12
